Sampled rows, rich in hits. Any-hit rate of the full collection: about 3.1%.
Anthrax LF inh2: inhibitors of Bacillus anthracis lethal factor protease; multiplex microsphere protease cleavage assay, LF; inhibition, % at 10 µM; actives 0.12% (n = 360,000)
PriA SSB inh: blocks PriA binding to SSB C-terminal tail; AID 1272365; AlphaScreen SSBct-PriA binding, biotinylated peptide; inhibition, % at 33 µM; actives 0.6% (n = 430,000); in the data active means inhibition mostly above about 37%, no sharp cut-off; inactive means mostly below about 20%
BoNT A protease: inhibitors of Botulinum neurotoxin A light chain protease; AID 588499; multiplex microsphere protease substrate cleavage, flow cytometry; actives 0.17% (n = 360,000); inhibition, % at 10 µM
Bead autofluor: compound fluorescence in toxin protease inhibitor counterscreen | compound autofluorescence counterscreen, microsphere flow cytometry; active compounds read high | fluorescence intensity (no concentration beside the values) | actives 3.1% (n = 360,000); in the data active means fluorescence intensity above about 16000; inconclusive means no clear call, values can overlap the other calls
BoNT-F LC inh: BoNT F light chain protease inhibition; Multiplex microsphere protease cleavage assay, flow cytometry; actives 0.22% (n = 360,000); AID 588497; inhibition, % at 10 µM; in the data active means inhibition above about 35%, passing the limit was not always enough; inconclusive means no clear call, values can overlap the other calls
Of the large screens only hits and unclear results are named; the others gave an inactive call; ! = not confirmed by another sample. Unless noted, no stated cut-off is given here; in the data, active means inhibition above about 30%; inconclusive means no clear call, values can overlap the other calls; inactive means below that.

CCC(C)NC(=O)c1cnn2c1NC(c1ccc3c(c1)OCO3)CC2C(F)(F)F (stereo unspecified)	Bead autofluor 19687
CS(=O)(=O)N1CCN(C(=O)NCCn2ccnc2C2CC2)C1=O	none (no result: Anthrax LF inh2, BoNT A protease, Bead autofluor, BoNT-F LC inh)
COC(=O)C1=C(N)OC2=C(C(=O)CC(C)(C)C2)C1c1ccccc1OC (stereo unspecified)	none
O=C1CCC2c3ccc4ccccc4c3CCN12 (stereo unspecified)	Bead autofluor 20473
CCOC(=O)c1ccc(NC(=O)Cc2ccc(Cl)s2)cc1	none (no result: Anthrax LF inh2, BoNT A protease, Bead autofluor, BoNT-F LC inh)
CCN(CC)CCN(C(=O)c1ccc(C(=O)c2ccccc2)cc1)c1nc2c(OC)cccc2s1	PriA SSB inh 37.0!
O=C(Nc1nccs1)Oc1ccccc1	BoNT A protease inconclusive, Bead autofluor 20333
CC1(C)CC(C(CCN(Cc2ccccc2)C(=O)c2ccco2)c2ccc(F)cc2)CCO1 (stereo unspecified)	none
CCCc1cc(=O)[nH]c(SCc2cccc(C)c2)n1	BoNT A protease inconclusive, Bead autofluor 23596
NC(=NOC(=O)CN1C(=O)c2ccccc2C1=O)c1ccc(Cl)cc1	none (no result: Anthrax LF inh2, BoNT A protease, Bead autofluor, BoNT-F LC inh)
COc1ccc(OCC(=O)N/N=C/c2cccc3cccnc23)cc1	none (no result: PriA SSB inh)
O=[N+]([O-])c1cccnc1Sc1ccccc1	PriA SSB inh 82 (no result: Anthrax LF inh2, BoNT A protease, Bead autofluor, BoNT-F LC inh)
O=C(NNc1ccccc1[N+](=O)[O-])Nc1ccc(F)cc1	none
Cc1ccc(NCc2ccc(O)c3ncccc23)cc1	none
CC(C)(C)NC(=O)NCc1cccnc1	none
Cc1ccc(S(=O)(=O)c2c(N)n(/N=C/c3ccco3)c3nc4ccccc4nc23)cc1	Bead autofluor 20865 (no result: PriA SSB inh)
O=C(O)c1cc(NCc2ccccc2C(F)(F)F)ccc1N1CCOCC1	BoNT A protease inconclusive, Bead autofluor 22050
COc1ccccc1N1CCN(Cc2c[nH]c3ccccc23)CC1	Anthrax LF inh2 inconclusive
COc1ccc(C2C(C(=O)c3sc(C)nc3C)=C(O)C(=O)N2CCCn2ccnc2)cc1 (stereo unspecified)	none
COc1ccc(C2c3c(nc[nH]c3=O)Oc3nc[nH]c(=O)c32)cc1	none (no result: PriA SSB inh)
CC(O)(CNC(=O)c1ccccc1C(F)(F)F)Cc1ccco1 (stereo unspecified)	none (no result: Anthrax LF inh2, BoNT A protease, Bead autofluor, BoNT-F LC inh)
COc1cnc(-c2ccccn2)nc1Oc1ccc(Cl)c2ccccc12	Bead autofluor 17538
O=C(Nc1ccc(-c2nc3ccccc3o2)c(O)c1)c1cc(-n2cnnc2)ccc1Cl	Bead autofluor 21640
CCCC(=O)Nc1cc(C)nn1-c1nc(CC)cc(=O)[nH]1	none (no result: Anthrax LF inh2, BoNT A protease, Bead autofluor, BoNT-F LC inh)
Cc1cc(=O)n2c(-c3ccc(NC(=O)Nc4ccc5c(c4)OCO5)cc3)csc2n1	none (no result: Anthrax LF inh2, BoNT A protease, Bead autofluor, BoNT-F LC inh)
Cc1ccc(S(=O)(=O)[C@@H](CNC(=O)C(=O)NCc2ccc3c(c2)OCO3)c2cccs2)cc1	none (no result: Anthrax LF inh2, BoNT A protease, Bead autofluor, BoNT-F LC inh)
COc1cccc2cc(C(=O)N3CCN=C3c3ccccc3)c(=O)oc12	none (no result: Anthrax LF inh2, BoNT A protease, Bead autofluor, BoNT-F LC inh)
CCn1c(SCc2cccc(C)c2)nnc1-c1ccccc1	BoNT A protease inconclusive, Bead autofluor 23697
CCOC(=O)c1ccc(NC(=O)CSC2=NC(=O)C(CC)C(=O)N2)cc1 (stereo unspecified)	Bead autofluor 16464
CC(CNC(=O)c1cn[nH]n1)c1ccccc1 (stereo unspecified)	none (no result: Anthrax LF inh2, BoNT A protease, Bead autofluor, BoNT-F LC inh)
O=C(CSc1nnnn1-c1ccccc1)N1CCc2ccccc2C1	Bead autofluor 22363
O=C(NNC(=O)c1ccncc1)c1ccncc1	Bead autofluor 22444
Fc1ccc(CSc2ncnc3sc4c(c23)CCCC4)cc1	Bead autofluor 19865
COc1ccc(C2C(=O)N(C3CCCCC3)CC(=O)N2Cc2ccco2)cc1 (stereo unspecified)	BoNT A protease inconclusive, Bead autofluor 20572
O=C(c1ccoc1)N1CCSC(c2ccccc2)CC1 (stereo unspecified)	none (no result: Anthrax LF inh2, BoNT A protease, Bead autofluor, BoNT-F LC inh)
CCOC(=O)c1[nH]c2ccc(OC)cc2c1NC(=O)c1ccc2c(c1)OCO2	none
Cc1ccc(OCc2nc(-c3ccc(Cl)cc3)n[nH]2)cc1	Bead autofluor 19787
CCOC(=O)N1CCN(S(=O)(=O)c2ccc(C(=O)Nc3ccc4sccc4c3)cc2)CC1	none (no result: Anthrax LF inh2, BoNT A protease, Bead autofluor, BoNT-F LC inh)
COc1ccc(C2C(=O)N(C3CCCCC3)CC(=O)N2C2CCCC2)cc1 (stereo unspecified)	none
CN(Cc1ccccc1)C(=O)c1cc(-c2ccc(Br)cc2)on1	Bead autofluor 23868
Cc1ccc2nc(C3CN(C(=O)C4(c5ccccc5)CCOCC4)C3)[nH]c2c1	none (no result: Anthrax LF inh2, BoNT A protease, Bead autofluor, BoNT-F LC inh)
COc1ccc(-n2c(COc3ccccc3)nnc2SCc2ccc(C#N)cc2)cc1	Bead autofluor 19781
CCOc1ccc(N=c2oc3cc(O)ccc3cc2C(=O)NCC2CCCO2)cc1 (stereo unspecified)	none
O=C(CN1C(=O)CSc2ccccc21)Nc1ccccc1C(=O)N1CCOCC1	Bead autofluor 22009
O=C(CSc1nc2ccccc2s1)NC(=O)NCc1ccco1	Bead autofluor 22313
O=C(NCC(c1cccs1)N1CCc2ccccc21)c1ccc(Br)o1 (stereo unspecified)	none (no result: Anthrax LF inh2, BoNT A protease, Bead autofluor, BoNT-F LC inh)
CC1=C(C(=O)Nc2ccccc2C)C(c2ccc(C)o2)N2C(=O)CSC2=N1 (stereo unspecified)	Bead autofluor 20714
